# Source: PubChem BioAssay (EPA / NIEHS)
# Records with an inconclusive call do not appear. The source made the active and inactive calls. The calls were made as follows, unless noted: active = hit-call score of the fitted dose curve at least 0.9, where 1 is the maximum; inconclusive = response in the unintended direction; inactive = score below 0.9.
# Experiments:
# [1] = CCTE_Deisenroth_H295R-HTRF_384WELL_CTOX: Cytotoxicity Assessment in CCTE's H295R-HTRF Assay, Deisenroth Lab (AID 2284380)
# In short: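 Luminescent ATP viability readout (CellTiter-Glo 2.0), multiplexed on plates used for hormone sampling, after 48 h chemical exposure. Human H295R cells; final concentrations 0.001–100 uM in nine steps, technical triplicates, five experiments; DMSO baseline.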
# [2] = system: SRY-box transcription factor 17 (SOX17) Protein Expression, Deisenroth Lab, SOX17 (gene 64321); assay: CCTE_Deisenroth_DEVTOX-GLR_Endo_SOX17: CCTE's DevTox GLR-Endo Assay Evaluation of SRY-box transcription factor 17 (SOX17) Protein Expression, Deisenroth Lab (AID 2284413; active = hit-call score of the fitted dose curve at least 0.9, where 1 is the maximum; inactive = score below 0.9)
# Experimental: CCTE_Deisenroth_DEVTOX-GLR_Endo assay is a cell-based, multiplex-readout assay that uses RUES2-GLR, a human pluripotent cell line, with measurements taken at 48 hours after chemical dosing in a 384-well microplateCCTE_Deisenroth_DEVTOX-GLR_Endo_SOX17 is 1 of 4 assay components calculated from the CCTE_Deisenroth_DEVTOX-GLR_Endo assay and it measures the percentage of cells in an endoderm state. Using a type of inducible fluorescent protein reporter, gain-of-signal activity can be used to understand changes in gene expression with fluorescent microscopy. The percentage of SOX17+ cells are determined by calculating the number of SOX17+ cells divided by the cell count. To generalize the intended target to other relatable targets, this assay component is annotated to the transcription factor intended target family, where the subfamily is SRY-related HMG-box.Data from the assay component CCTE_Deisenroth_DEVTOX-GLR_Endo_SOX17 was analyzed as 1 assay endpoint. The endpoint is the percent change in SOX17+ cell population relative to the 0.2% DMSO control in the CCTE_Deisenroth_DEVTOX-GLR_Endo assay. This assay endpoint can be referred to as a primary readout since this assay has produced multiple assay endpoints where this one serves as a measure of endoderm differentiation.
# All assay protocols are aligned to the DevTox GLR-Endo assay workflow. […]
# [3] = system: Brachyury (BRA) Protein Expression, TBXT (gene 6862); assay: CCTE_Deisenroth_DEVTOX-GLR_Endo_BRA: CCTE's DevTox GLR-Endo Assay Evaluation of Brachyury (BRA) Protein Expression, Deisenroth Lab (AID 2284417; active = hit-call score of the fitted dose curve at least 0.9, where 1 is the maximum; inactive = score below 0.9)
# In short: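 RUES2-GLR human pluripotent cells, seeded 24 h, then differentiated 48 h in defined media with two chemical exposures 24 h apart (10-point series, 1 nM - 200 uM). Fixed, nuclear-stained, imaged; endpoint is percent BRA+ cells minus 0.2% DMSO control.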
# [4] = CCTE_Deisenroth_DEVTOX-GLR_Endo_CellCount: Viability Assessment in CCTE's DevTox GLR-Endo Assay, Deisenroth Lab (AID 2284420; active = hit-call score of the fitted dose curve at least 0.9, where 1 is the maximum; inactive = score below 0.9)
# In short: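 Nuclei counted by fluorescence microscopy as a surrogate for cell number, expressed as percent change relative to 0.2% DMSO control. Human RUES2-GLR cells, 48 h differentiation, dosed twice; 1 nM - 200 uM series.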
# [5] = system: SRY-box transcription factor 2 (SOX2) Protein Expression, Deisenroth Lab, SOX2 (gene 6657); assay: CCTE_Deisenroth_DEVTOX-GLR_Pluri_SOX2: CCTE's DevTox GLR-Pluri Assay Evaluation of SRY-box transcription factor 2 (SOX2) Protein Expression, Deisenroth Lab (AID 2284428; active = hit-call score of the fitted dose curve at least 0.9, where 1 is the maximum; inactive = score below 0.9)
# In short: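 RUES2-GLR (human pluripotent), 48 h post-dosing, 2 exposures q24h, 1 nM–200 uM 10-pt. Fixed, nuclear dye, high-content imaging 5 fields/well. Endpoint: % SOX2+ cells (SOX2+/total count) vs 0.2% DMSO; n≥4.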
# [6] = system: Brachyury (BRA) Protein Expression, Deisenroth Lab, TBXT (gene 6862); assay: CCTE_Deisenroth_DEVTOX-GLR_Pluri_BRA: CCTE's DevTox GLR-Pluri Assay Evaluation of Brachyury (BRA) Protein Expression, Deisenroth Lab (AID 2284429)
# In short: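 Mesoderm readout after 48 h differentiation of human RUES2-GLR cells, dosed twice (24-h intervals) at 1 nM - 200 uM. BRA+ frequency from fluorescence imaging of fixed, nuclear-stained cells, DMSO-corrected.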
# [7] = CCTE_Deisenroth_DEVTOX-GLR_Pluri_CellCount: Viability Assessment in CCTE's DevTox GLR-Pluri Assay Evaluation of Total Cell Counts, Deisenroth Lab (AID 2284430; active = hit-call score of the fitted dose curve at least 0.9, where 1 is the maximum; inactive = score below 0.9)
# In short: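 Cytotoxicity readout: fluorescent nuclei counts by high-content imaging, expressed as percent change relative to 0.2% DMSO. Human RUES2-GLR pluripotent line differentiated 48 h, dosed twice at 24-h intervals across 1 nM - 200 uM (10 points).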
smiles,measurement,setting,value
CCCCNC(=O)n1c(NC(=O)OC)nc2ccccc21,AC50,[1],5.92 µM (active)
CCCCC(CC)COC(=O)c1ccccc1C(=O)OCC(CC)CCCC (stereo unspecified),outcome,[1],inactive
OC(c1ccc(Cl)cc1)(c1cncnc1)c1ccccc1Cl (stereo unspecified),outcome,[1],inactive
CCNc1nc(Cl)nc(NC(C)C)n1,outcome,[1],inactive
COc1nc(NC(C)C)nc(NC(C)C)n1,outcome,[1],inactive
COC(=O)c1ccccc1C(=O)OC,outcome,[2],inactive
same,outcome,[3],inactive
same,outcome,[4],inactive
same,outcome,[5],inactive
same,outcome,[6],inactive
same,outcome,[7],inactive
